# Tests used:
# Conditions in all cases: concentration: 1 μM,replicates: in singlicate; n = 1
# CDC2L2 = test system: CDC2L2
# CDC2L5 = test system: T1, CDC2L5
# T1 construct: gene CDK13
# CDK11 = test system: T2, CDK11
# T2 construct: gene CDK19
# CDK2 = test system: CDK2
# CDK3 = test system: CDK3
# CDK4-cyclinD1 = test system: CDK4-cyclinD1
# CDK4-cyclinD3 = test system: CDK4-cyclinD3
# CDK4 = test system: CDK4
# CDK5 = test system: CDK5
# CDK7 = test system: CDK7
# 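Note: KINOMEscan kinase panel screen.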
Structure (SMILES),%Inh (CDC2L2) [%],%Inh (CDC2L5) [%],%Inh (CDK11) [%],%Inh (CDK2) [%],%Inh (CDK3) [%],%Inh (CDK4-cyclinD1) [%],%Inh (CDK4-cyclinD3) [%],%Inh (CDK4) [%],%Inh (CDK5) [%],%Inh (CDK7) [%]
C[C@H]1Oc2cc(cnc2N)-c2c(nn(C)c2C#N)CN(C)C(=O)c2ccc(F)cc21,18,0,12,21,6,0,0,0,11,0
CC(C)Nc1cc(-c2ccc3c(N)n[nH]c3c2)nc(N)n1 [GSK2221681],0,0,0,21,0,0,0,0,0,0
Nc1nc(Nc2ccccc2)cc(-c2ccc3c(N)n[nH]c3c2)n1 [GSK2225749],0,0,0,0,8,0,0,0,0,7
Cc1occc1-c1nc(N)c(OC[C@@H](N)Cc2c[nH]c3ccccc23)cc1-c1cc2c(C)n[nH]c2cn1 [GSK1660450],0,0,0,0,12,0,0,0,0,75
Cl.Cl.NC[C@H](CC1CCCCC1)NC(=O)c1cc(Br)c(-c2ccnc3[nH]ccc23)s1 [GSK1581427],0,0,12,0,0,0,6,0,0,45
NC(=O)c1cc(-c2ccccc2)cc2c(C3CCNCC3)c[nH]c12 [GSK301362],17,0,6,0,16,0,3,13,0,0
CN(C)CCOc1ccc(-c2cc(-c3c[nH]nc3-c3ccccn3)ccn2)cc1 [GW835314],9,0,13,1,16,0,17,45,0,16
Cl.Cl.NC[C@H](Cc1ccc(C(F)(F)F)cc1)NC(=O)c1cc(Br)c(-c2ccnc3[nH]ccc23)s1 [GSK1487252],0,0,14,3,0,14,2,0,0,0
CCN(CC)CCOc1ccc(Nc2ncc3cc(-c4c(Cl)cccc4Cl)c(=O)n(C)c3n2)cc1 [SB-601273],43,41,90.1,7,9,80,48,89,0,34
Cc1cc2cn[nH]c2cc1-c1cccc2c(N)c(C(N)=O)nnc12,32,0,1,24,43,8,35,18,88,0
C[C@@H](Oc1cc(-c2cnn(C3CCNCC3)c2)cnc1N)c1c(Cl)ccc(F)c1Cl,55,0,29,11,12,12,0,0,12,–
Cl.Cl.Nc1nc(-c2ccc3c(N)n[nH]c3c2)cc(N2CCCC(NC(=O)c3ccccc3)C2)n1 (stereo not shown) [GSK2286775],31,0,11,0,16,0,19,0,0,0
CCN(CC)CCCCNc1ncc2cc(-c3c(Cl)cccc3Cl)c(NC(=O)NC(C)(C)C)nc2n1,0,9,14,8,10,0,0,9,14,34
CCn1c(-c2nonc2N)nc2c(C#CC(C)(C)O)nc(OCCN)cc21.Cl.Cl [GSK902056],3,0,1,0,22,0,0,0,0,0
Cc1n[nH]c2ccc(-c3cc(OC[C@@H](N)Cc4ccccc4)cnc3-c3ccoc3)cc12.O=C(O)C(F)(F)F.O=C(O)C(F)(F)F [GSK507358],0,0,6,0,0,0,0,10,0,0
Cc1ccc(-n2nc(C(C)(C)C)cc2NC(=O)Nc2ccc(OCCN3CCOCC3)c3ccccc23)cc1 [GW839464],13,0,100,0,11,5,0,0,5,0
CNC(=O)c1ccccc1Sc1ccc2c(/C=C/c3ccccn3)n[nH]c2c1,0,0,0,1,63,0,0,0,3,25
O=C(NCCNc1ccnc(NCc2ccc(F)cc2)n1)c1cc2ccccc2s1 [GSK1379944],0,0,0,68,83,84,11,1,0,0
Cc1cc(C(=O)Nc2ccc(Oc3ccc4nc(NC(=O)C5CC5)cn4n3)cc2)nn1-c1ccccc1,6,0,3,0,39,13,0,4,0,0
Cl.Oc1cc(-c2nc(-c3ccccc3)[nH]c2-c2ccncc2)ccc1Cl [SB-386023],0,1,5,4,0,2,0,47,32,11
Cc1ccc2c(-c3ccncc3)c(-c3ccc(F)cc3)nn2c1.Cl [GW461484],10,0,0,0,0,0,0,28,0,45
CC(C)N1C(=O)Cc2cc(Nc3ncc(C(F)(F)F)c(NCc4cccc(S(C)(=O)=O)c4)n3)ccc21,3,7,0,0,5,26,0,35,9,52
C[C@@H]1CCN(C(=O)CC#N)C[C@@H]1N(C)c1ncnc2[nH]ccc12,0,0,18,0,14,0,6,0,0,2
O=C(NCCCN1CCOC1=O)c1cnc(NCc2cc(Cl)ccc2Cl)nc1NC1CCCC1,0,0,29,0,14,4,0,12,10,14
COc1ccc(C[C@@H](CN)NC(=O)c2cc(Br)c(-c3ccnc4[nH]ccc34)s2)cc1.Cl.Cl [GSK1389063],0,0,39,6,5,0,28,0,0,72
CN(C)CC(O)COc1ccc(Nc2nccc(-c3cnn4nc(N5CCOCC5)ccc34)n2)cc1 (stereo not shown) [GW767488],41,50,27,–,9,99.4,98.3,100,6,99.7
C=CC(=O)Nc1cc2c(Nc3ccc(F)c(Cl)c3)ncnc2cc1OCCCN1CCOCC1 [GW781483],0,19,15,0,0,27,11,23,0,17
